# High-throughput results (PubChem BioAssay)
# Luciferase inh: Photinus pyralis luciferase inhibition. Potency, µM (titrated, usually from 115 µM), actives largely listed as inhibitors. actives 2.5% (n = 76,000). purified P. pyralis luciferase, luminescence, biochemical; note: nearly all actives have a fitted effect of over 65% in size
# Target sequence (P08659 whole entry, looked up): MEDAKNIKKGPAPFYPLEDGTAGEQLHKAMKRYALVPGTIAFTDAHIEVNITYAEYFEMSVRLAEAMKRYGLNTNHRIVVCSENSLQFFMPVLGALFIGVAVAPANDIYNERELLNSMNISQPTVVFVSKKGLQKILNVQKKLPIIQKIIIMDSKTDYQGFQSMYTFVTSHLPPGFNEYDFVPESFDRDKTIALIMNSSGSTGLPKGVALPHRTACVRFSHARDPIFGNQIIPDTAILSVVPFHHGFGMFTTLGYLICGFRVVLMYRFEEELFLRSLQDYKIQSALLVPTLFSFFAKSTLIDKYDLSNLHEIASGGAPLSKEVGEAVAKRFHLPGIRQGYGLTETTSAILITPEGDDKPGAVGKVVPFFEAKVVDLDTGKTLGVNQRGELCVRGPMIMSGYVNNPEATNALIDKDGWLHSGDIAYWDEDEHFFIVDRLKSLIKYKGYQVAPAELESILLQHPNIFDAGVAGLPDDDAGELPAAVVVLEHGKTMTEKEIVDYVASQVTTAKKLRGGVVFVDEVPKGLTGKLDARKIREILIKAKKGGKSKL
#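 Luminescence read by CCD imaging after purified firefly luciferase (10nM final) was added to substrate buffer holding 10uM D-luciferin and 10uM ATP, pH 7.5, pre-dosed with compound.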
# HEK293 tox: cytotoxic compounds in HEK 293 cells; actives 6.6% (n = 94,000); HEK 293 viability, ATP luminescence (CellTiter-Glo), 48-72 h; AID 1345083; Potency, µM (highest dose often 115 µM), inactives show at the highest dose activity change, negative = cytotoxicity, hits mostly inhibitors; note: nearly all actives have a fitted effect of over 60% in size
#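 CellTiter-Glo luminescence (cellular ATP) was read after 48 or 72 hr of compound exposure at 37 degree Celsius. Cells were HEK 293 plated at 250 cells/well.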
# hNpr1 antagonist: blocks ANP-stimulated signaling of human Npr1 receptor; HEK293 hNpr1 GloSensor cGMP, ANP-stimulated luminescence; Potency, µM (series often up to 46.3 µM), without a hit: top-dose activity change, negative = inhibition, usual class: inhibitors; actives 1.6% (n = 76,000); calls by dose curve; note: nearly all actives have a fitted effect of over 60% in size
#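 Compound pre-incubated 30 min at room temperature on GloSensor-loaded HEK293 cells stably carrying hNpr1 and the pGS-40F cGMP biosensor. Stimulation uses hNppA at 0.1 nM final; luminescence is taken at baseline and 20 min post-agonist.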
# 3T3 cytotox: cytotoxic compounds in NIH 3T3 cells | actives 4.3% (n = 94,000) | NIH 3T3 viability, CellTiter-Glo ATP luminescence, 48-72 h | Potency, µM (series often up to 96.7 µM), without a hit: at the top dose activity change, negative = cytotoxicity, most hits filed as inhibitors | AID 1345082; note: nearly all actives have a fitted effect of over 55% in size
#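 Cytotoxicity was measured by CellTiter-Glo ATP luminescence after 48 or 72 h compound exposure at 37 °C. Mouse NIH 3T3 fibroblasts were seeded at 400 cells/well and dosed by 23 nL pin transfer.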
# Starred values were filed as active, the others as inactive; i = inactive; u = inconclusive; x = no result shown; [ ] = remark or other dose. A selection: hits, their analogues and other compounds. The true share with any hit is near 11%. Unless noted, calls come from the whole dose curve; as a rule, active = well fitted curve in the direction sought with a large enough effect; inconclusive = small, poorly fitted or top-dose-only effect, or another doubt; inactive = no such curve, though single readings can be large; an effect the other way counts as inactive or inconclusive. % is set by controls: 0 for no effect and ±100 for the full control effect; potency is the fitted concentration of half-maximal effect.
SMILES,Luciferase inh,HEK293 tox,hNpr1 antagonist,3T3 cytotox
Cc1nn(-c2ccccc2)c2c1C(C)N(C1CCN(C(=O)c3ccccc3)C1)C2=O (centres undefined),x,45µM*,x,u
COc1ccc(-c2cccc(C(=O)N3CCC(NC(=O)c4ccccc4F)CC3)c2)nn1,x,-2%,x,-4%
C=CCC1(CO)CCCN(Cc2cc(C3CCCCC3)no2)C1 (centres undefined),i,40µM*,-16%,u
C[C@@H](NC(=O)C[C@@H]1c2nc(-c3cccnc3)sc2C[C@@H]2[C@](C)(CO)[C@H](O)CC[C@]21C)c1ccccc1,i,u,-4%,20µM*
OCC1CN(C2CCC2)CC12CCN(Cc1cc(F)c(F)c(F)c1)CC2 (centres undefined),i,u,-19%,u
CCCN(C)c1nccnc1OC1CCN(C(=O)c2ccn[nH]2)C1 (centres undefined),22µM*,u,-3%,-28%
O=C(CCc1c[nH]c2ccccc12)N1CCC[C@H](n2c(=O)n(CC3CC3)c3cccnc32)C1,i,79µM*,-3%,u
O=C(c1ccc(-c2ccc(N3CCSCC3)nc2)cc1)N1CCOCC1,u,25µM*,u,35µM*
C1=C(c2nc(-c3cncnc3)cc3c2ccn3Cc2cccnc2)CCOC1,i,-16%[172 µM],3%[70.6 µM],u
COc1ccccc1-c1ccc2c(C(=O)NCc3cccc(Cl)c3)nn(C)c2n1,x,u,x,-15%
Cc1ccc(NC(=O)N2CCC(CCNC(=O)c3n[nH]c4ccccc34)CC2)cc1F,u,79µM*,-16%,u
COCCNC(=O)CCCN1C(=O)COc2ccc(C(=O)COc3ccc(C(C)(C)C)cc3)cc21,14µM*,u,-16%,u
CC(C)CCN1CCc2ncc(C(=O)NCCOc3ccccc3)n2CC1,i,28µM*,-4%[70.6 µM],u
CCn1cc(CN2C[C@@H](COc3ccccc3)[C@H](C(N)=O)C2)c(C)n1,i,0%,4%,-17%
O=C(Nc1ccc2c(c1)OCCO2)N1CCC(Cc2noc(C3CCOCC3)n2)C1 (centres undefined),18µM*,-7%,-13%,-35%
COCCn1c(=O)c(C(=O)NCc2ccc(OC)c(OC)c2)nc2cccnc21,x,i,x,-19%
Cc1cnc(C2CCN(S(=O)(=O)c3ccccc3)C2)n1C(C)C (centres undefined),i,-18%,5%,-16%
Cc1ccn(CCC(=O)N2CC(=O)N(C3CCCCC3)CC(OCc3ccccc3)C2)n1 (centres undefined),i,u,3%,-3%
COc1ccccc1C(=O)NCCn1ccn2nc(-c3cc(C)ccc3C)cc2c1=O,i,u,-4%,u
CCN1CCN(c2ncnc3c2CN(c2cccc(C)c2)C(=O)CN3C)CC1,x,2%,x,-5%
Cc1cccc(C(=O)N2CCc3[nH]nc(C(=O)NCCCc4ccccc4)c3C2)c1,i,u,0%,u
COc1ccc(Cn2c(=O)c(C(=O)Nc3ccccc3Cl)nc3cccnc32)cc1,x,-11%,x,-9%
O=C(c1ccc(Cl)nc1)N1CCC(C(=O)N2CCC(N3Cc4cccn4C3=O)CC2)CC1,x,i,x,-7%
COc1cccc(-c2ccc(CN3CCCC(NC(=O)C4CC4)C3)cc2)c1 (centres undefined),x,35µM*,x,u
Cc1ccc(-c2ncc(C(=O)Nc3ccc(F)cc3C)c(-c3ccncc3)n2)cc1,i,40µM*,-3%,22µM*
SMILES,Luciferase inh,HEK293 tox,hNpr1 antagonist,3T3 cytotox
Cc1cc(OC2CN(Cc3ccc(F)cc3)C2)ccc1F,i,79µM*,14%[70.6 µM],u
O=C(Cc1ccc(N(Cc2ccccc2)C(=O)c2ccco2)cc1)NCCc1ccccc1,i,50µM*,-6%,u
COc1ccc(-c2cccc(C(=O)NC(C)C)c2)nn1,x,-4%[172 µM],x,-21%[138 µM]
O=C(N[C@H]1CO[C@H]2[C@@H]1OC[C@@H]2Nc1nccc(-c2cccs2)n1)c1ccccc1,i,79µM*,u,u
CNC(=O)[C@@H](c1ccc(OC)cc1)N1CCC[C@H]1C(=O)NCC1CCCCC1,i,u,0%[70.6 µM],100µM*
CCOc1ccc(NC(=O)Cn2c(C)ccc(NC(=O)Nc3cccc(C)c3)c2=O)cc1,u,40µM*,0%,28µM*
c1ccc2ncc(CNC[C@H]3Cn4c(-c5ccc6c(c5)OCCO6)cnc4CO3)cc2c1,u,50µM*,35µM*,u
CCCCc1cc(C[C@H]2CNCC[C@H]2CC(=O)NCc2ccccc2)no1,i,71µM*,u,u
O=C(Nc1ccccc1F)N1CC(Oc2ccc(-c3noc(-c4ccccc4)n3)cc2)C1,u,u,10µM*,-16%
O=C(NCCN1CCOCC1)c1ccc(-c2ccc(N3CCCCC3)nc2)cc1,32µM*,u,-11%,u
CCC(C)NC(=O)c1cc(-c2cccc(F)c2)nc2c1cnn2C (centres undefined),x,89µM*,x,u
Fc1ccccc1-c1cnc2n[nH]c(-c3ccc4c(c3)OCO4)c2n1,i,u,-21%[70.6 µM],-12%[138 µM]
Cc1nn2c(c1-c1ccccc1[S+](C)(=O)[O-])N(Cc1ccc3[nH]ccc3c1)CCC2,i,u,-16%[70.6 µM],-16%[138 µM]
O=Cc1ccccc1-c1ccc(OC(F)(F)F)cc1,x,-26%[287 µM],x,u
COc1cc(NC(=O)CN2C(=O)NC3(CCCCC3)C2=O)cc(OC)c1,i,-13%,5%,-15%
Cc1nn2c(c1-c1cccc3cn[nH]c13)N(C(=O)Cc1ccccc1)CCC2,i,-26%[172 µM],-25%[70.6 µM],45µM*
Cc1cc2cc(-c3c(C)noc3C)nc(-c3ccccc3)c2o1,i,u,6%[70.6 µM],u
COc1cccc(NC(=O)[C@@H]2OCCN(C)[C@H]2c2ccccc2)c1,x,0%,x,-13%
COc1ccc(OCC2CCCN(C(=O)c3cn(C4CCCCC4)nn3)C2)cc1 (centres undefined),32µM*,u,-3%,u
